Compound activity (PubChem BioAssay)
The list is not random: actives were taken first. Their share in the collection is about 2.4%.
CHRM1 PAM = potentiates human M1 receptor response to acetylcholine. activation, % at 3 µM. 0.088% of 360,000 active. P11229. CHO-K1 hM1, Fluo-8 calcium fluorescence, ACh EC20; 0% = ACh EC20, 100% = maximal ACh; in the data active = activation above about 19%, passing the limit was not always enough
Target sequence (P11229 whole entry, looked up): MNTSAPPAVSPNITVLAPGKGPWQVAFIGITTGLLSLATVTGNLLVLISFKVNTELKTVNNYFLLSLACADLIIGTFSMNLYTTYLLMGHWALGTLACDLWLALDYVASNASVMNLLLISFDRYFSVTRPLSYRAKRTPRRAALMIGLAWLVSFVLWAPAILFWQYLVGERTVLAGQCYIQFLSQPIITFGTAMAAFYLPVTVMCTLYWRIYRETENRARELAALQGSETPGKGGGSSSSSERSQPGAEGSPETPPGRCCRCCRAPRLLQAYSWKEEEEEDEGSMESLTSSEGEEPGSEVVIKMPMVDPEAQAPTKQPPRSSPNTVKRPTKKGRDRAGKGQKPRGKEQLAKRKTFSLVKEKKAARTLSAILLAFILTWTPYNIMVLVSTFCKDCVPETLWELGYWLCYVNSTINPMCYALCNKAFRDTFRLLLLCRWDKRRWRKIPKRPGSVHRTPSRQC
M1 PAM parental = nonselective activator or artifact in parental CHO-K1 calcium assay | activation, % at 3 µM | AID 602247 | ATP EC20, Fluo-8 calcium fluorescence; 0% at ATP EC20, 100% at ATP max | 0.02% of 360,000 active;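 active = activation above the run cutoff, the mean activation of all test compounds plus 3 SD, cut at about 40% in these data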;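 also: peak over basal fluorescence ratio in a 140 s read after ATP addition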
CHO-K1 Ca antag = nonselective inhibitor or artifact in parental CHO-K1 cells; ATP-induced calcium, Fluo-8 fluorescence; inhibition, % at 3 µM; 0.6% of 360,000 active;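 active = inhibition above a per-plate cutoff, the plate's mean sample inhibition plus 3 SD, cut at about 24% in these data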;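 also: 0% = DMSO plus EC80 ATP and 100% = DMSO alone without ATP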
M1 ag = human M1 muscarinic receptor agonism | P11229 | CHO-K1 hM1, Fluo-8 calcium fluorescence, agonist mode; 0% DMSO, 100% acetylcholine EC100 | activation, % at 3 µM | 0.33% of 360,000 active | AID 588814;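 active = activation above the run's mean compound activation plus 3 SD, cut at about 16% in these data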;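 also: peak over basal fluorescence ratio within a 140 s kinetic read after compound addition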
M1 antag = blocks human M1 muscarinic receptor | CHO-K1 hM1, Fluo-8 calcium fluorescence, ACh EC80 antagonist | inhibition, % at 3 µM | 1.3% of 360,000 active | AID 588852;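 active = percent inhibition above its own plate's cutoff, namely the mean of that plate's compound wells plus 3 SD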;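 also: peak over basal fluorescence ratio during 140 s after agonist addition; 0% = ACh EC80 plus DMSO and 100% = DMSO alone without agonist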
CHO-K1 Ca ag = counter-screen for M1 agonists: effect in parental CHO-K1 cells; 0.48% of 360,000 active; AID 602248; Fluo-8 calcium fluorescence; scaled to maximal ATP response, vehicle zero; activation, % at 3 µM; in the data active = activation above about 15%;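 also: untransfected CHO-K1 host cells lacking M1 receptor as counterscreen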
Active calls of the source: *.

SMILES | CHRM1 PAM | M1 PAM parental | CHO-K1 Ca antag | M1 ag | M1 antag | CHO-K1 Ca ag
CC1CCCC(C)N1C(=O)COc1ccc(C(=O)Nc2ccccc2N2CCOCC2)cc1 (stereo not drawn) | 6 | 4 | -6 | -2 | 34* | 0
N#Cc1c(N2CCN(c3ccc(F)cc3)CC2)nc(N)c2c(N)nc3c(c12)CC(=O)N3C1CC1 | -8 | 7 | 4 | 0 | 31* | 6
CCN(CC)c1ccc(/C=N/n2c(-c3ccccc3Br)n[nH]c2=S)cc1 | -26 | -22 | 16 | -7 | 81* | 3
COc1ccc(C(=O)OCCCc2cc3ccccc3c(=O)o2)cc1 | 1 | 9 | -5 | -3 | -5 | 1
CCCCn1c(N)c(N(CC(C)C)C(=O)Cc2ccc(S(=O)(=O)N3CCOCC3)s2)c(=O)[nH]c1=O | -4 | 12 | -10 | 17* | 11 | 5
Cc1ccc2c(C)c(C(=O)N(Cc3cccs3)C3CCS(=O)(=O)C3)oc2c1 (stereo not drawn) | 24* | 1 | -5 | 16 | 2 | 0
COC(=O)[C@@]1(C)[C@H]2C(=O)N(Cc3ccccc3)C(=O)[C@H]2[C@H]2CN=C(SCC(=O)c3ccccc3)N21 | -7 | 8 | -2 | -2 | -3 | 0
Cc1cc[n+](CC(=O)c2ccc(NC(=O)c3ccccc3)cc2)cc1 | -12 | -11 | 7 | -6 | 32* | 0
CC1c2ccccc2SC(CCCN(C)C)c2ccccc21 (stereo not drawn) | -11 | 9 | -5 | -8 | 5 | 1
COc1ccc(CNC(=O)COC(=O)c2cc(S(=O)(=O)N3CCOCC3)ccc2O)cc1OC | 10 | 8 | 2 | -1 | -17 | 0
COC(=O)c1ccc(C)c(-n2c(=O)n(Cc3ccccc3)c(=O)c3[nH]cnc32)c1 | 7 | -6 | -11 | -1 | 0 | 0
Cc1ccc(N(Cc2ccco2)C(=O)c2ccc(N3CCCCC3)c([N+](=O)[O-])c2)cc1 | -6 | -15 | 25* | -4 | 7 | -1
N/C(=N\OC(=O)CC1CCCCC1)c1ccncc1 | -4 | 15 | 3 | -6 | 9 | 17*
O=C(C=Cc1ccccc1)c1cccs1 | 8 | -6 | 2 | -5 | -15 | 1
CCn1ccnc1CNC(=O)c1ccc2oc(CCCc3ccccc3)nc2c1 | -21 | 20 | -2 | -4 | 33* | 6
CCC1CCCCN1CCCNC(=O)C1CCN(c2nnc(-n3cccc3)s2)CC1 (stereo not drawn) | -25 | 0 | -7 | -6 | 95* | 0
O=S(=O)(c1ccc(Cl)cc1)N1CCC(O)(CN2CCN(Cc3ccccc3)CC2)CC1 | -30 | 6 | 3 | -13 | 11 | 4
N#C/C(=C(/O)CN1CCOCC1)c1nc(-c2ccccc2)cs1 | 2 | 1 | -20 | 0 | -7 | 0
C[C@H](NCc1c[nH]c2ccccc12)c1ccccc1 | 5 | 17 | -19 | -4 | -12 | 3
O=C(Nc1cccc(S(=O)(=O)N2CCOCC2)c1)c1cn(-c2ccccc2)nc1-c1ccccc1 | -16 | 1 | 18 | -5 | 22 | 3
COCCN1CCC(CNCc2cn[nH]c2-c2ccc(C)c(C)c2)C1 (stereo not drawn) | 4 | 10 | -11 | -7 | -4 | 0
O=C(O)Cc1ccc(NC(=O)c2cccc(NC(=O)c3ccco3)c2)cc1 | 7 | -14 | 28* | 0 | 2 | -1
CCOC(=O)C1CCCN(CCC(=O)Nc2ccccc2)C1 (stereo not drawn) | -5 | 19 | -5 | 8 | 4 | 0
CC(C)(C)N1CC23CCC(C[C@@H]2C1=O)O3 (stereo partly drawn) | 7 | 22 | -13 | -2 | -2 | 1
COC(=O)c1cccc(NS(=O)(=O)c2ccc(OC)c(C(=O)N3CCOCC3)c2)c1C | 4 | 11 | -7 | -3 | 0 | 1
SMILES | CHRM1 PAM | M1 PAM parental | CHO-K1 Ca antag | M1 ag | M1 antag | CHO-K1 Ca ag
COc1ccc(NC(=O)N2CCC(C(=O)c3ccc(F)cc3)CC2)cc1 | 2 | 15 | 0 | -1 | -4 | 0
CN(C(=O)CCc1nnc(-c2ccc(-c3ccccc3)cc2)o1)C1CCOCC1 | -10 | -6 | 2 | 4 | 19 | 17*
COC(=O)c1ccc(C2C(C(=O)Nc3ccc(C)cc3C)=C(C)Nc3ncnn32)cc1 (stereo not drawn) | 10 | -7 | 24* | -6 | -12 | 0
Nc1ccc(S(=O)(=O)Nc2nc(-c3ccccc3)cc(-c3ccccc3)n2)cc1 | 11 | 14 | -10 | -2 | -13 | 7
CCc1nc2ccc(C(=O)Nc3ccc(NC(C)=O)cc3)cn2c1N(C)CCCc1ccccc1 | -29 | 6 | 2 | -4 | 47* | 2
COc1ccc(C(=O)N/C(=C/c2ccccc2F)C(=O)NCCN2CCOCC2)cc1OC | 7 | 12 | -14 | -4 | -18 | 1
Nc1ncnc2c1ncn2[C@@H]1O[C@H](CN2CCCS2(=O)=O)[C@@H](O)[C@H]1O | -3 | -15 | 11 | -2 | 6 | 0
COc1ccc(/C=N/n2c(COc3ccccc3)n[nH]c2=S)cc1OC | 9 | 3 | 0 | -5 | -22 | 0
CCOc1ccc(CN2CCCC(N3CCN(c4ccc(OC)cc4)CC3)C2)cc1 (stereo not drawn) | -19 | -23 | 13 | -9 | 35* | 0
O=C(CNCc1cccc(Cl)c1)N1CCc2ccccc2C1 | 7 | -34 | -7 | -6 | -11 | 0
CCOC(=O)C1CCCN(C(=O)c2ccco2)C1 (stereo not drawn) | -27 | 14 | -10 | 52* | 15 | 1
CCOC(=O)c1c(C)[nH]c(C(=O)OCC(=O)Nc2cc(Cl)ccc2OC)c1C | 5 | 17 | -15 | -3 | -3 | 0
CCn1cc(CN2CCC(n3nccc3NC(=O)c3ccccc3C)CC2)c(C)n1 | 7 | -11 | 1 | -4 | -11 | 0
COc1ccc([C@@H]2C[C@H]3[C@@H](CN2S(=O)(=O)c2ccccc2)C(=O)C[C@@H](c2cccc(Cl)c2)N3S(=O)(=O)c2ccc(C)cc2)cc1 | -2 | 9 | 24* | -2 | 21 | 2
CCc1ccccc1NC(=O)N1C2CCCC1CC(NC(=O)C(C)(C)C)C2 (stereo not drawn) | -16 | -7 | -7 | -6 | 48* | 0
COc1cccc(/C=C/C2=CC(C)(C)NC(=S)N2)c1 | 2 | 3 | 10 | -7 | -1 | -1
CN(C)CCN(C(=O)c1cccc2ccccc12)c1nc2cc3c(cc2s1)OCO3 | -19 | -7 | -10 | -7 | 47* | 1
